In PubChem BioAssay:
The source made the active and inactive calls.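 Rule for the calls: active = RAM network inhibition above 8.4% in each of two replicates, 3 SD over the compound average; inconclusive = above 8.4% inhibition in only one replicate; inactive = 8.4% inhibition or less in each replicate.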

Assay: RAM signaling pathway blockade in yeast – S. cerevisiae, Pdr1DBD-CYC8 efflux-inhibited sensitized strain, primary screen (AID 1298);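 note: 0% = DMSO untreated cells without growth and 100% = 10 µM 1-NA-PP1 full growth; higher means more yeast growth rescued from 5-FOA killing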
Details: S. cerevisiae cbk1-as DSE1-URA3 strain, 5-FOA growth OD615, 2 d; at 50 µM; active compounds read high
With `CCOC(=O)COc1cccc2c(=O)n(CC(=O)N3CCc4ccccc43)ccc12` the RAM network inhibition was 3.56% (inactive). With `Cc1ccc(S(=O)(=O)/N=C(/Nc2nc(C)cc(C)n2)N2CCOCC2)cc1` the RAM network inhibition was 4.96% (inactive). With `O=C(COc1ccc(S(=O)(=O)NC2CCCCC2)cc1)N1CCN(c2ccc(F)cc2)CC1` the RAM network inhibition was 3.14% (inactive). With `COc1ccc(S(=O)(=O)Cc2ccc(C(=O)N3CCc4ccccc4C3)o2)cc1` the RAM network inhibition was 7.28% (inactive). In the case of `Cc1c(C(=O)NCC(C)C)sc2nc(-c3ccc(F)cc3)cn12`, the RAM network inhibition is reported as 10.7% (inactive). In the case of `CCCN1CCN(C(=O)C2CCN(S(=O)(=O)c3ccc4c(c3)oc(=O)n4C)CC2)CC1`, the RAM network inhibition is reported as -1.87% (inactive). In the case of `COc1ccc(C(=O)/C=C/N2CCCCC2)cc1OC`, the RAM network inhibition is reported as -1.38% (inactive). For `CCOCCn1c(CN(Cc2ccccc2)Cc2ccccc2)nc2c1c(=O)n(C)c(=O)n2C`, the RAM network inhibition was 5.44% (inactive).
